Data reported in PubChem BioAssay AID463195 (Sanford-Burnham Center for Chemical Genomics, 2010).
The campaign covered roughly 330,000 compounds. About 4,600 (1.4%) were called active.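 How the source made its calls: active means inhibition of 40% or more at the single tested concentration; inactive means the rest.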 Shown is part of a subset that was picked to be rich in actives.

Assay: wild-type TIM10 yeast growth inhibition – luminescence, uHTS, counter-screen for tim10-1 yeast inhibitor project, primary screen (AID 463195);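 further: wild-type TIM10 isogenic control strain grown at permissive 25 °C; 0% = DMSO yeast wells and 100% = minimal medium wells without yeast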
Settings: S. cerevisiae TIM10 strain growth, BacTiter-Glo luminescence, 24 h; at 10 µM; active compounds read high

Row | SMILES | inhibition
1 | c1ccc(-c2nc(NCc3ccco3)c3ccccc3n2)cc1 | 49.9% (active)
2 | Cn1ccnc1SCC(=O)Nc1ccc2c(c1)OCCO2 | 8.81% (inactive)
3 | CC1(C)CCSC(/C=C/c2ccccc2)=N1 | 59.5% (active)
4 | CCn1c(=O)c(C(=O)NCc2ccc3c(c2)OCO3)c(O)c2ccccc21 | -11.9% (inactive)
5 | COc1ccc(S(=O)(=O)Nc2cc(C)on2)cc1NC(C)=O | 12% (inactive)
6 | CCOC(=O)C(CCOc1cccc(CC)c1)C(=O)OCC | 9.43% (inactive)
7 | Cc1ccc(C(=O)COc2cccc(NC(=O)c3ccco3)c2)cc1 | 54% (active)
8 | N/C(=N\OC(=O)CC1CCCCC1)c1ccccc1 | 38% (inactive)
9 | Cc1cc(N)n2nc(-c3ccc(C(C)(C)C)cc3)cc2n1 | 45.3% (active)
10 | O=C(Nc1cccc(-c2nc3ncccc3o2)c1)c1ccco1 | 12.8% (inactive)
11 | C=C(C)COc1ccc(-c2ncncc2-c2ccc(OC)cc2)c(O)c1 | 17.4% (inactive)
12 | Cc1cccc(-n2ncc3c(=O)[nH]c(SCC(=O)Nc4cc(C)on4)nc32)c1 | -12.1% (inactive)
13 | COc1ccc(S(=O)(=O)NCCc2cc3ccc(C)c(C)c3[nH]c2=O)cc1 | 5.58% (inactive)
14 | COc1ccc(CNC(=O)c2ccc3oc(C(C)C)nc3c2)cc1 | 2.31% (inactive)
15 | COc1ccc(C(=O)Nc2ccccc2C(=O)N/N=C/c2ccc(O)c(OC)c2)cc1 | 93.2% (active)
16 | COc1ccc(N2CCN(C(=O)/C(C#N)=C/c3ccccc3)CC2)cc1 | 36% (inactive)
17 | S=C(NNC(=S)NC1CC2CCC1C2)NC1CC2C=CC1C2 (stereo not given) | 31.5% (inactive)
18 | CCc1cc(C(N)=O)c(NC(=O)c2ccc(OC)cc2)s1 | 48.7% (active)
19 | O=C(Nc1cccc(CCc2ccccn2)c1)c1ccc(Cl)cc1 | 1.78% (inactive)
20 | COc1ccc(C(=O)CCC(=O)Nc2ccc(Cl)cc2)cc1 | -25.2% (inactive)
21 | O=[N+]([O-])c1ccccc1S(=O)(=O)Nc1cccc2cccnc12 | 44.6% (active)
22 | N#C/C(=C\c1ccccc1C(F)(F)F)C(=O)Nc1ccccc1F | 47.5% (active)
23 | Cc1ccc(-c2noc(CSc3nnc(-c4ccncc4)n3-c3ccc(F)cc3)n2)cc1 | 46.2% (active)
24 | CC(C)NC(=O)c1ccc(Cl)cc1Cl | -6.27% (inactive)

Row | SMILES | inhibition
25 | S=c1[nH]nc2c3c4c(sc3ncn12)CCCC4 | 29.6% (inactive)
26 | CC(C)Oc1ccc(S(=O)(=O)N2CCOCC2)cc1NC(=O)C1CCCC1 | 3% (inactive)
27 | CC(CC(=O)Nc1ccccc1)n1ccnc1 (stereo not given) | -0.308% (inactive)
28 | COc1ccc2ccn(C)c2c1 | -5.57% (inactive)
29 | O=[N+]([O-])c1ccc2c(c1)Nc1nc3ccccc3nc1N2 | 79.8% (active)
30 | COC(=O)c1sc(-c2ccc(C(C)(C)C)cc2)cc1NC(=O)/C=C/C(=O)O | -5.28% (inactive)
31 | O=C(COc1ccccc1)Nc1nonc1NC(=O)COc1ccccc1 | 7.03% (inactive)
32 | CC(=O)C[C@H](O)CC(=O)[C@@H]1OC(=O)[C@@H](C)C/C=C\Cc2ccccc21 | 4.22% (inactive)
33 | O=C(Nc1ccc([N+](=O)[O-])cc1)C1CC12CCC2 (stereo not given) | 14.3% (inactive)
34 | Cc1ccc(NC(=O)c2ccc(Oc3ncccn3)cc2)cc1 | 9.43% (inactive)
35 | O=S(=O)(NC(=S)Nc1ccccc1)c1ccc(F)cc1 | -5.64% (inactive)
36 | O=C(COC(=O)C1CCCCC1)Nc1ccc([N+](=O)[O-])cc1 | 30.8% (inactive)
37 | COc1ccc(/C=C(\C#N)C(=O)OCC(=O)N(C)C2CCS(=O)(=O)C2)cc1 (stereo not given) | 4.8% (inactive)
38 | CC1CC(C)CN(CCC(=O)Nc2ccc3c(c2)CCC3)C1 (stereo not given) | -5.01% (inactive)
39 | CN(C)Cc1c(O)ccc2occ(C(O)c3ccccc3)c12 (stereo not given) | 9.39% (inactive)
40 | O=C(O)c1ccc(N/N=C/c2cn(-c3ccccc3)nc2-c2cccs2)cc1 | 56.3% (active)
41 | O=C(NCc1ccccc1)C(c1ccco1)N(C(=O)c1csnn1)c1ccccc1F (stereo not given) | 5.22% (inactive)
42 | CC(=O)N1C(C)c2ccccc2C(C)(C)CC12CCCCC2 (stereo not given) | 41.9% (active)
43 | Cc1ccc(C(C)C)c(OCc2nnc(SCC(=O)Nc3nccs3)n2C)c1 | -14% (inactive)
44 | CC(=O)c1c(Nc2ccccc2)sc(C(=O)c2ccccc2)c1C | -7.77% (inactive)
45 | CCCCn1c(N)c(N(CCOC)C(=O)c2cccc(S(=O)(=O)N3CCCCC3)c2)c(=O)[nH]c1=O | -2.98% (inactive)
46 | Cc1cccc(NC(=S)Nc2ccc(Cl)c(Cl)c2)c1 | 24.3% (inactive)
47 | CN1C(=O)/C(=C\c2cc(Br)cs2)c2ccccc21 | 30.2% (inactive)
48 | NC(=O)C(Cc1ccccc1)NC(=O)C12CC3CC(CC(C3)C1)C2 (stereo not given) | 16.3% (inactive)

Row | SMILES | inhibition
49 | O=C(OCC(=O)c1c[nH]c2ccccc12)c1cccc(O)c1 | 5.38% (inactive)
50 | Cc1[nH]c(=O)c(C(=O)/C=C/c2ccccc2)c2c1CCCC2 | 45% (active)
51 | CNC(=S)NNC(=O)c1oc2nc(-c3ccccc3)cc(-c3ccco3)c2c1N | 2.74% (inactive)
52 | COc1ccc(CN2C(CC(=O)Nc3cccnc3)c3ccc(C(F)(F)F)cc3S2(=O)=O)cc1 (stereo not given) | -7.66% (inactive)
53 | C[C@H]1CN([C@@H](C)CO)C(=O)Cc2cc(NS(C)(=O)=O)ccc2O[C@@H]1CN(C)CC1CC1 | -6.97% (inactive)
54 | NC(=O)CC(NC(=O)Cc1ccc(Br)cc1)c1ccc(NC2CC3CCC2C3)c([N+](=O)[O-])c1 (stereo not given) | 11.3% (inactive)
55 | COc1ccc(NC(=O)COc2ccc(C(=O)c3ccc(F)cc3)cc2)cc1S(N)(=O)=O | 7.33% (inactive)
56 | COc1ccc(Cn2c(=O)cc(C)[nH]c2=S)cc1 | 8.93% (inactive)
57 | O=C(COC(=O)c1ccc([N+](=O)[O-])o1)NC12CC3CC(CC(C3)C1)C2 | 44.7% (active)
58 | CN(/N=C/c1ccccc1)C(=S)c1ccccc1 | -6.07% (inactive)
59 | Cc1ccc(-c2cn3cc([N+](=O)[O-])ccc3n2)cc1 | -29.9% (inactive)
60 | COC(=O)c1ccc(COc2cc([N+](=O)[O-])cc3cccnc23)cc1 | -32.2% (inactive)
61 | C=CCSC(CC)(CC)C(N)=O | 2.57% (inactive)
62 | CSCCC(NS(=O)(=O)c1ccc(C)cc1)C(=O)N1CCCC1 (stereo not given) | -9.58% (inactive)
63 | CC1=CC=CN2C1=NC(=O)CC2(C)C(=O)N(CC(=O)NC1CCCC1)c1ccccc1C (stereo not given) | -13.9% (inactive)
64 | CCOC(=O)CSc1nc(N2CCOCC2)c2c(c1C#N)CC(C(C)C)OC2 (stereo not given) | 20% (inactive)
65 | CSC(=S)N/N=C/c1c[nH]c2ccccc12 | 43.5% (active)
66 | COC(=O)c1ccc(S(=O)(=O)N2CCc3ccccc3C2)cc1 | -8.05% (inactive)
67 | O=C(Cn1c(N2CCN(C/C=C/c3ccccc3)CC2)nc2ccccc21)c1ccccc1 | 30.9% (inactive)
68 | CSCCC(NC(=O)c1ccccc1)C(=O)N1CCCCCCC1 (stereo not given) | 2.09% (inactive)
69 | Cc1csc(CN(C)C(=O)CC2C(=O)NCCN2CC(C)(C)C)n1 (stereo not given) | -12.9% (inactive)
70 | CCc1cc(C(=O)c2ccc(OC)cc2)c(NC(=O)CN2CCN(C)CC2)s1 | 14.6% (inactive)
71 | C=CC1C(OC2OC(CO)C(O)C(O)C2O)OC=C(C(=O)OC)C1CC1CC(=O)CC(CC(=O)CCc2ccc(O)cc2)O1 (stereo not given) | -2.71% (inactive)
72 | Cn1c2ccccc2c2c(C(=O)N3CCN(c4ccc(F)cc4)CC3)cn(C3CCCC3)c(=O)c21 | 37.3% (inactive)

Row | SMILES | inhibition
73 | CCn1c(/C=C/c2ccc([N+](=O)[O-])o2)nc2ccccc2c1=O | 49.9% (active)
74 | CCOCCn1[nH]c2ccccc2c1=O | 2.98% (inactive)
75 | COc1ccc(S(=O)(=O)N(C)C[C@H]2Oc3c(NC(=O)Nc4ccc5c(c4)OCO5)cccc3C(=O)N([C@H](C)CO)C[C@@H]2C)cc1 | 1.19% (inactive)
76 | Cc1ccc(N2C(=O)C3C4C=CC(CC4)C3C2=O)cc1Br (stereo not given) | 0.46% (inactive)
77 | CN(C)C(=O)COC(=O)c1cccc(S(=O)(=O)N2CC3(C)CC2CC(C)(C)C3)c1 (stereo not given) | 5.89% (inactive)
78 | O=C1C2N=NN(CC(=O)N3N=C(c4cccc5ccccc45)CC3c3ccccc3)C2C(=O)N1c1ccccc1 (stereo not given) | 22.8% (inactive)
79 | O=C(Nc1ccccc1)c1ccc(NC(=O)c2cccs2)cc1 | -10.3% (inactive)
80 | CCCc1[nH]nc2c1C(c1ccc(OC)c(Cn3nc(C)c(Br)c3C)c1)C(C#N)=C(N)O2 (stereo not given) | 3.67% (inactive)
81 | CCN(CC)CCN(C(=O)c1cc(Cl)sc1Cl)c1nc2cc3c(cc2s1)OCO3 | 23.3% (inactive)
82 | O=C(c1ccc(-n2cnnn2)cc1)N1CCN(C(c2ccccc2)c2ccccc2)CC1 | 2.74% (inactive)
83 | CS(=O)(=O)N(CC(=O)Nc1ccc(Cl)c(Cl)c1)C1CCCCC1 | 27.6% (inactive)
84 | COc1cccc2cc(/C(C)=N/NC(=O)c3ccco3)oc12 | 7.37% (inactive)
85 | Cc1cc(C(=O)NNC(=O)CCC2CCCCC2)c(C)o1 | -5.54% (inactive)
86 | O=C(Nc1ccnc(-c2ccncc2)n1)c1cccs1 | 5.09% (inactive)
87 | Cc1ccc(-n2cnc3ncnc(-c4ccccc4)c32)cc1 | -13% (inactive)
88 | Cc1onc(C(=O)Nc2ccc3c(c2)OCO3)c1[N+](=O)[O-] | -7.9% (inactive)
89 | S=C(NCCCc1ccccc1)Nc1ccc(Br)cc1 | 43.1% (active)
90 | CCOc1ccc2nc(N3CCCN(C(=O)Nc4ccccc4C)CC3)c(C#N)cc2c1 | 2.29% (inactive)
91 | C/C(=N/NC(=O)c1ccncc1)c1ccc2c(c1)OCO2 | -3.5% (inactive)
92 | COc1ccc(-c2oc3ncn(Cc4ccco4)c(=N)c3c2-c2ccc(OC)cc2)cc1 | 49% (active)
93 | Clc1ccc(C2=CSC3=Nc4cccc5cccc(c45)N23)cc1 | 21.2% (inactive)
94 | COc1ccc(-c2c(C)cc3oc(=O)cc(-c4ccccc4)c3c2C)cc1C=O | -23.6% (inactive)
95 | COc1ccc(-n2cnc3cc(NCc4ccco4)ccc32)cc1 | 35.3% (inactive)
